Bioassay records deposited in PubChem BioAssay by National Center for Advancing Translational Sciences (NCATS).
hNpr1 antagonist – blocks ANP-stimulated signaling of human Npr1 receptor. P16066. HEK293 hNpr1 GloSensor cGMP, ANP-stimulated luminescence. Potency, µM (top dose mostly 46.3 µM), for the others: at the top dose activity change, negative = inhibition, most hits filed as inhibitors. 1.6% of 76,000 active. AID 1347048; calls by dose curve; also: nearly all actives have a fitted effect of over 60% in size
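HEK293 cells stably expressing human Npr1 and cGMP GloSensor pGS-40F, loaded 2 h with 2% GloSensor reagent, given compound 30 min at room temperature. Luminescence read before and 20 min after 0.1 nM hNppA.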
NIH3T3 tox – NIH 3T3 cell cytotoxicity. NIH 3T3 viability, CellTiter-Glo ATP luminescence, 48-72 h. Potency, µM (doses to about 96.7 µM), inactives show at the highest dose activity change, negative = cytotoxicity, actives largely listed as inhibitors. 4.3% of 94,000 active; also: nearly all actives have a fitted effect of over 55% in size
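NIH 3T3 cells at 400 cells/well received 23 nL of compound by pintool and were incubated 48 or 72 h at 37 °C. Viability was read as ATP-coupled CellTiter-Glo luminescence.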
Luciferase inh – inhibitors of firefly (Photinus pyralis) luciferase; P08659; Potency, µM (highest dose often 115 µM), hits mostly inhibitors; 2.5% of 76,000 active; purified P. pyralis luciferase, luminescence, biochemical; also: nearly all actives have a fitted effect of over 65% in size
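Biochemical qHTS: compound (6-point titration) added to 10uM D-luciferin plus 10uM ATP in Tris acetate pH 7.5 buffer with Mg, Tween-20 and BSA, then purified enzyme at 10nM; light output imaged.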
HEK cytotox – kills HEK 293 cells; HEK 293 viability, ATP luminescence (CellTiter-Glo), 48-72 h; Potency, µM (top dose mostly 115 µM), without a hit: at the highest dose activity change, negative = cytotoxicity, most hits filed as inhibitors; 6.6% of 94,000 active; AID 1345083; also: nearly all actives have a fitted effect of over 60% in size
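ATP-coupled CellTiter-Glo luminescence served as viability read-out, recorded 10 min after reagent addition at room temperature. HEK 293 cells, 250 cells/well, had been incubated with pintool-transferred compound for 48 or 72 hr at 37 degree Celsius.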
* marks the source's active call; other numbers are inactive results; i = inactive; u = inconclusive; x = no result shown; ! = not confirmed by another sample; [ ] = dose if it differs, or a comment. Most compounds without a hit are left out; they make up all but 11% or so of the library. Unless noted, calls follow the shape of the dose curve; as a rule, active = well fitted curve in the direction sought with a large enough effect; inconclusive = small, poorly fitted or top-dose-only effect, or another doubt; inactive = no such curve, though single readings can be large; an effect the other way counts as inactive or inconclusive. % is scaled to controls: 0 for no effect and ±100 for the full control effect; potency is read from the fitted curve at half-maximal effect.

SMILES	hNpr1 antagonist	NIH3T3 tox	Luciferase inh	HEK cytotox
COc1cccc(CN2CCNc3cnc(Nc4ccccc4)cc3C2)c1	u	u	i	89.1µM*
COc1ccc(CN2CC(Oc3ccc(F)cc3C)C2)cc1	-12.7%[70.6 µM]	39.8µM*	i	70.8µM*
Cc1nn(-c2ccccc2)c2c1C(C(C)C)N(C1CCCN(C(=O)Cc3cccc(Cl)c3)C1)C2=O (stereo not given)	x	u	x	28.2µM*
CC1(c2ccccc2)N(Cc2ccccc2F)C(=O)OC12CCN(C(=O)CN1CCOCC1)CC2 (stereo not given)	3.1%	22.4µM*	i	3.7%
COc1cccc(OCC(=O)c2ccc3c(c2)N(CCCC(=O)NCc2ccccc2)C(=O)CO3)c1	-1.9%	39.8µM*	i	u
CCc1nc2c(c(-c3ccc(Cl)cc3)n1)CN(Cc1cccc(OC)c1)CC2	7.0%	12.6µM*	i	u
COc1cccc2sc(NC(=O)c3ccc4c(c3)OCCN(C3CCC3)C4)nc12	u	u	u	31.6µM*
O=C(NC1CCCCCC1)c1ccc(Cn2ccn3nc4c(c3c2=O)CCCC4)cc1	-16.6%	u	i	u
O=C1NCN(Cc2ccc(Cl)cc2)C12CCN(Cc1cccc(C(F)(F)F)c1)CC2	9.8%	-5.1%	i	2.8%
COc1ccc(-c2cccc(C(=O)N3CCN(C(=O)N(C)C)CC3)c2)nn1	x	-23.6%	x	-11.7%
O=C(NC1CCN(Cc2cccc(-c3cccs3)c2)CC1)c1cccc(Cl)c1	x	u	x	20µM*!
O=C(c1ccc(F)cc1)N1CCCC(C(=O)N2CCC(N3CCOC3=O)CC2)C1 (stereo not given)	x	0.8%	x	i
COCC(=O)N1CCCC(C(=O)N2CCC(c3nc4ncccc4[nH]3)C2)C1 (stereo not given)	x	-20.6%	x	0.0%
COc1ccc(OC)c(CN2CCNc3cnc(Nc4cccnc4)cc3C2)c1	-14.4%[70.6 µM]	u	i	u
CCN1c2cc(C(=O)Nc3ccc(OC(F)(F)F)cc3)ccc2C(=O)N2CCCCCC21 (stereo not given)	-23.9%	25.1µM*	i	31.6µM*
O=C(NCCn1ccn2nc(-c3ccc(F)cc3)cc2c1=O)c1n[nH]c2c1CCCC2	u	u	0.398µM*	u
C#CCNC(=O)C1CCCN1C(=O)c1cccc(-c2cccnc2)c1 (stereo not given)	x	-19.6%	x	-0.6%
COC(=O)CNC(=O)C1CCCN(c2nccc(Nc3ccccc3OC)n2)C1 (stereo not given)	x	-24.1%	x	-8.7%
O=C(Nc1ccccc1)N1CCC2(C1)C(=O)N(CCc1ccccc1)c1ccccc12 (stereo not given)	0.0%	u	i	u
Cc1noc(C)c1C(=O)N1CC(CN2C(=O)c3c(c(C)nn3-c3ccccc3)C2C)C1 (stereo not given)	x	-17.8%	x	-4.5%
COc1ccc(CN2C[C@H]3CN(Cc4ccc(S(C)(=O)=O)cc4)CCN3C2=O)cc1	u	-23.3%[138 µM]	i	u
Cc1ccc(-c2cc3c(=O)n(CCNC(=O)c4ccccc4F)ccn3n2)cc1C	5.0%	-20.9%	2µM*	u
CCNC(=O)N1CCCC(c2noc(COc3ccccc3)n2)C1 (stereo not given)	-24.6%	-28.3%	31.6µM*	-10.9%
COCCCNC(=O)c1nc2nc(-c3ccccc3)c(Cl)cc2n1C	-5.7%[70.6 µM]	u	i	u
CC(C)N1CCC2(CC1)CN(C(=O)c1cccnc1)Cc1ccccc1O2	x	-21.2%	x	3.4%
SMILES	hNpr1 antagonist	NIH3T3 tox	Luciferase inh	HEK cytotox
Cn1ncc2c(N3CCN(S(N)(=O)=O)CC3)nc(-c3cccnc3)nc21	4.6%	39.8µM*	i	u
CCc1ccc(N2CC(c3noc(-c4cccc(OC)c4OC)n3)CC2=O)cc1 (stereo not given)	2.7%	28.2µM*	i	79.4µM*
COc1ccc(C(=O)N2CCCC2C(=O)N2CCC(c3nc4ccncc4[nH]3)CC2)cc1 (stereo not given)	x	-10.4%	x	3.4%
COc1ccc(-c2ccc3c(c2)C(=O)N2CC[C@H](NC(=O)c4cccs4)[C@H]2C(=O)N3)c(OC)c1	-18.1%	-26.8%	u	u
CN1C(=O)C2(CCN(Cc3ccc(C(F)(F)F)cc3)C2)c2ccccc21 (stereo not given)	-29.3%	-30.2%	i	u
Cc1ccccc1CN1Cc2nc(-c3cnn(C)c3)ccc2OCC1=O	4.5%[70.6 µM]	31.6µM*	i	100µM*
